# High-throughput results (PubChem BioAssay)
# Shown are actives, neighbours in structure and some others; about 0.98% of the full set was active somewhere.
# MRP resist rev: compounds reversing MRP-mediated drug resistance; H69AR cells + 2 uM doxorubicin, CellTiter-Glo, 72 h; hit rate 0.04% among 85,000; differential viability (reversal), % at 10 µM; AID 602;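 active means viability drop by adding the cancer drug above about 55%, with treated viability meeting a 40% cutoff, limit read from the data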;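 further: viability without doxorubicin minus viability with 2 µM doxorubicin for each compound; larger differential means the compound sensitizes cells more to doxorubicin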
# Candida biofilm: kills Candida albicans biofilms | C. albicans biofilm + clotrimazole, Alamar Blue | inhibition, % at 6 µM | hit rate 0.14% among 85,000 | AID 834;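 active means inhibition above 20%; inactive means inhibition below 20%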;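 further: preformed 24 hr biofilms exposed to compound for 48 hr; 0% = biofilm without compound and 100% = blank killed by clotrimazole plus chlorhexidine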
# SDO1 yeast rescue: restores growth of sdo1-depleted yeast; z-score at 10 µM; hit rate 0.21% among 140,000; S. cerevisiae sdo1-depleted JHY4D growth rescue, OD600 30 h; active compounds read high; pdr5 snq2 efflux-pump mutant strain; AID 817;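 active means z-score above 3 at both the 24 hr and the 30 hr optical density reads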;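 further: z-score against mean and SD of all compound wells on the same plate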
# MRP-1 activ: activators of MRP-1; H69AR cells + doxorubicin, viability rescue, CellTiter-Glo; viability increase, % at 10 µM; hit rate 0.61% among 140,000; AID 799;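 active means viability gain under doxorubicin at or above a set limit, the compound median plus 3 SD, cut at about 4.7% in these data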;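 further: MRP-1 overexpressing cells given doxorubicin 25 µM after compound pretreatment; 18-22 h compound pretreatment then 72 h with doxorubicin before readout; 0% = doxorubicin-only wells and 100% = vehicle-treated cells without doxorubicin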
# Numbers without * were called inactive; . = no result given.
SMILES,MRP resist rev,Candida biofilm,SDO1 yeast rescue,MRP-1 activ
CN1CCN(C(=O)c2cnn3c(C(F)(F)F)cc(-c4cccs4)nc23)CC1,.,.,0.36,-1.8
CC(NC(=O)/C=C/c1ccco1)c1nc2ccccc2n1Cc1ccccc1F (centres undefined),.,.,-1.14,-3.2
COc1ccccc1/C=C/C=N/n1c(C2CCCCC2)n[nH]c1=S,.,.,-1.5,4.8*
CC(=O)Nc1cc(C(C)(C)C)c(O)c(C(C)(C)C)c1,-6.5,67.8*,0.28,0.5
COc1ccc2c(Cl)c(C(=O)NN)sc2c1,.,.,0.58,-2.3
CCOC(=O)/C(=N\Nc1ccccc1Cl)N1CCN(Cc2ccccc2)CC1,.,.,-1.61,5.1*
O=C(Nc1ncc(Cc2ccc(C(F)(F)F)cc2)s1)c1ccc(-c2cccc([N+](=O)[O-])c2)o1,.,.,-0.44,5.0*
Cc1ccc(OC(=O)c2cccc(S(=O)(=O)N3CCCC3)c2)c(-n2nc3ccccc3n2)c1,.,.,-1.04,-1.4
COc1cc(C)c(S(=O)(=O)NCc2ccc3c(c2)OCO3)cc1C,17.2,27.2*,-0.97,-1.7
COc1ccc(NC(C)=O)cc1CNC(=O)COc1c(C)c(C)cc(C)c1C,.,.,-0.67,-0.9
O=C(NCc1ccc(F)cc1)C(=O)Nc1nc(C23CC4CC(CC(C4)C2)C3)cs1,.,.,0.47,-2.2
C=CCn1c(COc2ccc(Cl)cc2)nnc1SCC(=O)NCC(=O)OCC,-1.6,1.8,0.18,-0.1
CCc1ccc(NC(=O)CSc2nc3cc(C(=O)OC)ccc3c(=O)n2CC2CCCO2)cc1 (centres undefined),0.8,1.3,-0.51,-5.2
COc1ccc(Cl)cc1NC(=O)CSc1nnc(COc2ccccc2)n1N,19.8,2.6,-0.38,7.8*
CNC(=O)CSc1nnc(COc2ccc(Cl)cc2)n1CCOC,-0.3,10.1,-0.29,9.8*
CC(=O)OCC(=O)[C@@]1(O)[C@H](C)C[C@H]2[C@@H]3CCC4=CC(=O)C=C[C@]4(C)[C@@]3(F)[C@@H](O)C[C@@]21C,-12.1,7.6,-0.94,10.2*
CCOC(=O)/C(=N\Nc1ccccc1Cl)N1CCN(C)CC1,.,.,0.26,-0.3
CCN(CC)S(=O)(=O)c1ccc(-c2nnc(SCC(=O)Nc3ccc(OC)cc3)o2)cc1,8.0,8.1,-1.85,0.2
COc1ccccc1NC(=O)CSc1nnc(-c2ccncc2)o1,-5.9,5.0,0.67,1.0
COc1ccc(C(NC(=O)/C=C/c2ccco2)c2ccc(OC)c(OC)c2)cc1OC,.,.,0.77,-2.1
COc1ccccc1C(=O)COC(=O)c1ccccc1OCC(=O)Nc1ccc(SC(F)F)cc1,.,.,-0.81,-1.5
Cn1ccnc1-c1nc2ccccc2[nH]c1=O,81.9*,8.0,-1.59,-1.7
O=C(CNC(=O)c1ccc(S(=O)(=O)N2CCCC2)cc1)N/N=C/c1ccc(Cl)cc1Cl,.,.,1.55,-2.8
CC(OC(=O)c1snc(C(=O)NC2CCCCC2)c1N)C(=O)NC(C)(C)C (centres undefined),-12.9,11.4,-0.16,6.2*
Cc1ccc(Cl)cc1N1CCN(C(=O)c2cc3c(=O)[nH]c4ccccc4c3n2C)CC1,.,.,-1.65,-2.9
SMILES,MRP resist rev,Candida biofilm,SDO1 yeast rescue,MRP-1 activ
COC(=O)N/N=C/c1ccc(-c2cc(Cl)ccc2Cl)o1,.,.,-1.59,4.9*
COC(=O)C1=CC(C(=O)c2cccs2)=NN(c2ccc(OC)cc2)C1C(=O)OC (centres undefined),.,.,-0.99,-3.9
CCOC(=O)c1[nH]c2ccccc2c1NC(=S)Nc1cccc(C)c1,.,.,-1.37,-3.0
O=C(Nc1nc(-c2cccs2)c(-c2cccs2)s1)C1(c2ccccc2)CC1,.,.,0.04,5.2*
C=CCc1c(C)nc(-c2ccccc2)nc1N/N=C(\C)c1ccccc1,.,.,-0.55,5.5*
CC(C)(C)NC(=O)c1cc(C(C)(C)C)c(O)c(C(C)(C)C)c1,.,.,-0.54,-1.1
CCOC(=O)c1c(NC(=O)CSc2nc3ccccc3s2)sc(C)c1C,.,.,-0.09,-1.9
Cc1nnc(NC(=O)C(C)Oc2ccc3c(C)cc(=O)oc3c2)s1 (centres undefined),3.3,9.2,0.97,7.7*
O=S1(=O)CC(O)C(Nc2ccccc2)C1 (centres undefined),2.5,4.3,-0.43,-0.4
Cc1cccc(C(C)C)c1NC(=O)C1CN(S(=O)(=O)c2ccccc2)CCN1S(=O)(=O)c1ccccc1 (centres undefined),.,.,0.11,-2.5
CCOC(=O)c1nnc(-c2ccccc2)nc1Oc1ccccc1Cl,.,.,-0.71,5.2*
CC(=O)NCCC(=O)Nc1nc(-c2cccs2)c(-c2cccs2)s1,.,.,0.39,0.2
COc1ccccc1N(C(=O)c1snc(C(N)=O)c1N)C(C(=O)NC1CCCC1)c1ccco1 (centres undefined),-1.9,9.1,-1.03,-1.1
CCOc1ccc(NC(=O)c2cc3cc4ccc(OC)cc4nc3o2)cc1,-4.0,58.3*,-0.78,-0.7
C/C(=N\NC(=O)c1nonc1N)c1cccs1,.,.,1.58,-0.9
COC(=O)c1ccccc1NC(=S)NC(=O)COc1ccccc1,.,.,-0.37,-0.6
Cc1ccccc1NCCNc1ccccc1C,7.5,5.6,-0.17,1.8
CC12CCC(C(=O)n3c1nc1ccccc13)C2(C)C (centres undefined),-2.8,10.5,-0.88,0.1
O=C(N/N=C/c1cccs1)c1cc(-c2cccc3ccccc23)n[nH]1,.,.,-0.89,-3.2
CCC1=NN(C(=O)c2ccc(C)cc2)C(O)(c2ccc(Br)cc2)C1 (centres undefined),.,.,-0.82,4.9*
O=C(Cn1c(=O)c2c(ncn2Cc2ccccc2)n(Cc2ccccc2)c1=O)N1CCc2ccccc21,15.5,3.7,-1.04,5.3*
Cc1ccc(S(=O)(=O)Nc2nc3ccccc3nc2NCc2ccc3c(c2)OCO3)cc1C,.,.,-0.26,5.9*
O=C(/C=C/c1ccncc1)c1ccc(NC(=O)c2ccccc2F)cc1,.,.,-0.38,-5.4
COc1ccc(Nc2nnc(SCC(=O)/C=C3/N(C)c4ccccc4C3(C)C)s2)cc1,.,.,-0.69,-3.7
C/C(=N\NC(=O)c1cccc(Cl)c1)C1C(=O)c2ccccc2C1=O,.,.,2.11,3.3
SMILES,MRP resist rev,Candida biofilm,SDO1 yeast rescue,MRP-1 activ
O=C(Nc1ncc(Cc2ccccc2Cl)s1)c1ccc(-c2cccc([N+](=O)[O-])c2)o1,.,.,0.05,5.2*
C[C@@H]1C[C@H]2[C@@H]3C[C@H](F)C4=CC(=O)C=C[C@]4(C)[C@@]3(F)[C@@H](O)C[C@]2(C)[C@@]1(O)C(=O)COC(=O)C(C)(C)C,-10.6,4.5,-1.17,4.3
CCOc1ccccc1CNC(=O)c1cc2oc3ccccc3c2n1CC,11.9,-0.7,-0.07,7.6*
Cc1nc(-c2cccc(NS(=O)(=O)c3cccc4ccccc34)c2)cs1,-23.4,-1.6,-1.81,-2.1
CCOC(=O)c1c(NC(=O)CSc2ncn[nH]2)sc(C)c1C,4.6,3.9,-0.92,14.5*
O=S(=O)(c1ccccc1)N1CCN=C1SCc1cccc(Cl)c1,.,.,-0.58,-4.8
COc1ccc2c(Cl)c(C(=O)NCCCn3ccnc3)sc2c1,78.6*,3.1,0.12,-2.7
COCCn1c(SCC(=O)Nc2sc(C)c(C)c2C#N)nnc1-c1ccc(OC)cc1,-7.0,-2.9,-1.13,-3.2
Cc1c(C(=O)NCc2ccccn2)sc2nc(-c3ccc(F)cc3)cn12,5.5,-0.1,0.29,-1.1
O=C(Nc1ncc(Cc2cccc(Cl)c2)s1)c1ccc([N+](=O)[O-])cc1,.,.,0.05,0.1
O=C(c1cnn2c(C(F)(F)F)cc(-c3cccs3)nc12)N1CCN(C(c2ccccc2)c2ccccc2)CC1,5.2,4.4,-0.97,8.3*
CSc1c(CC(=O)Nc2ccccc2C(F)(F)F)n(Cc2ccccc2)c2ccccc12,.,.,-0.56,-2.2
